According to PubChem BioAssay AID2227 (Johns Hopkins Ion Channel Center, 2009):
Screen size: about 310,000 compounds; about 1,300 (0.42%) were called active.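 The calls were made as follows: active = B-score of calcium response area above 5 SD of library B-scores, with initial fluorescence ratio within 5 SD of library; inactive = the rest.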 This excerpt belongs to a sample that is enriched for actives.

Each molecule was assayed against Short transient receptor potential channel 4 (Mus musculus) (UniProt Q9QUQ5) (assay: TRPC4 channel potentiators under submaximal DAMGO – cell-based, mouse TRPC4beta, HEK293 mu-opioid, Fluo-4 calcium, primary screen (AID 2227;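 as to B-score: B-score of integrated fluorescence ratio over time as area under calcium response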)). Settings: DAMGO EC20, Fluo-4 Ca2+ flux, at 10 µM; active compounds read high.
Short transient receptor potential channel 4 (Mus musculus), sequence (Q9QUQ5 whole entry, looked up): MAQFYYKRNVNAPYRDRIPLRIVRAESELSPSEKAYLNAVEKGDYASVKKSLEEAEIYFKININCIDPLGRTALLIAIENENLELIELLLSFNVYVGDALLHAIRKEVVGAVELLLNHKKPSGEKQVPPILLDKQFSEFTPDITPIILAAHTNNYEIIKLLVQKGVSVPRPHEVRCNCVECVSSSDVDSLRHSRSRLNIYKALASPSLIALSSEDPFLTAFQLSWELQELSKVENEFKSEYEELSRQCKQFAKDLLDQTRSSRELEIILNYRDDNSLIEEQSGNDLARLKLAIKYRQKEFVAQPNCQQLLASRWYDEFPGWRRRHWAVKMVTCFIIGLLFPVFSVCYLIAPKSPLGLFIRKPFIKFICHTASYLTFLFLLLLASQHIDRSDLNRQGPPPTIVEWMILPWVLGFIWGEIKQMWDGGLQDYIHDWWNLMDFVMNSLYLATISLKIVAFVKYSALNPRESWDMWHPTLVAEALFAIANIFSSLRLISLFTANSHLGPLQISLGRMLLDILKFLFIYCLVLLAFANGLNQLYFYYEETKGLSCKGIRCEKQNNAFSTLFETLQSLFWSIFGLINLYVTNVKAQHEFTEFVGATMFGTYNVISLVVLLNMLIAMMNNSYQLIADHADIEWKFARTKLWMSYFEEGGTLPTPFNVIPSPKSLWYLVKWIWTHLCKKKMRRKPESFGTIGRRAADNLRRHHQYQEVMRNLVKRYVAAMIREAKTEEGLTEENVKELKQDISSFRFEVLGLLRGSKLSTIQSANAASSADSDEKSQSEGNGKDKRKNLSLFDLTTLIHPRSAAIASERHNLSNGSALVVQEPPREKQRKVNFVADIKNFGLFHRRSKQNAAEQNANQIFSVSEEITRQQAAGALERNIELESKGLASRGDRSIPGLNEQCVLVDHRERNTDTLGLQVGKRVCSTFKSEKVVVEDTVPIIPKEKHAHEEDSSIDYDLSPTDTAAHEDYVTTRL

SMILES | B-score
NC(=O)C1=C[C@H](c2csc3ccccc23)C[C@H](OCc2ccc(CO)cc2)O1 | inactive
O=C(N/N=C/c1ccc(OCC2COCCO2)cc1)c1ccc(Br)cc1 (configuration not stated) | inactive
Cc1cc(Nc2cccc(F)c2)n2ncnc2n1 | inactive
COc1cc(NS(=O)(=O)c2ccc(NC(=S)NC(=O)c3ccccc3)cc2)nc(OC)n1 | inactive
C=CCNC(=O)CC12CC3CC(C1)CC(CC(=O)NCC=C)(C3)C2 | inactive
CCn1cc(CN2CCN(CC(C)(C)C)C(CCO)C2)c2ccccc21 (configuration not stated) | inactive
COc1ccc([N+](=O)[O-])cc1NC(=O)CC1SC(=Nc2cccc(C)c2C)N(/N=C(\C)c2ccc(C)cc2)C1=O (configuration not stated) | inactive
C=CCc1cc(C)ccc1OCCCn1ccnc1 | inactive
COc1ccc(-c2cc(C(=O)N3CCN(Cc4ccc5c(c4)OCO5)CC3)on2)cc1OC | inactive
C=CCC1(C(=O)N(C)Cc2ccccc2)CCN(C(=O)OC(C)(C)C)CC1 | inactive
Cc1ccc(Cl)cc1NC(=O)CN1CCN(S(=O)(=O)N2CCOCC2)CC1 | inactive
COc1cc(C(=S)N2CCOCC2)ccc1O | 42 (active)
C=CCN(Cc1nc(-c2cc(OC)c3c(c2)OCO3)oc1C)C1CCS(=O)(=O)C1 (configuration not stated) | inactive
Cc1sc2nc(SCC(N)=O)n(C)c(=O)c2c1C | 29 (active)
Cc1cc(-c2ccccc2)n2nc(C)c(-c3ccccc3)c2n1 | inactive
CN(C)CCCSc1ccccc1NC(=O)/C=C/c1ccccc1 | inactive
Cc1ccc(NC(=O)Cc2nnc(SCC(=O)Nc3nncs3)n2C)cc1 | inactive
CCn1cc(C(=O)NCCO)c(=O)c2cc(F)c(N3CCN(C)CC3)cc21 | inactive
CCOC(=O)N1CCN(CCC(=O)Nc2ccccc2)CC1 | inactive
CCOc1ccc(-c2nc(N)ncc2-c2ccccc2OC)c(O)c1 | inactive
O=S(=O)(NCCc1ccccc1)c1ccccc1 | inactive
CC1(C)CC(=O)C(N=Nc2c(F)cccc2F)=C(O)C1 | inactive
COc1ccccc1CNS(=O)(=O)CC12CCC(CC1=O)C2(C)C (configuration not stated) | inactive

SMILES | B-score
COc1cc(C(=O)N2CCN(C)CC2)cc(OC)c1OC | inactive
CCCOc1ccccc1C1CC(=O)Nc2cc3c(cc21)OCO3 (configuration not stated) | 14 (active)
CC(=O)O[C@]1(C(C)=O)CC[C@H]2[C@@H]3C=C(C)C4=CC(=O)CC[C@]4(C)[C@H]3CC[C@@]21C | inactive
CN1CCN(c2cc3c(cc2F)c(=O)c(C(=O)O)cn3CCF)CC1 | inactive
CCOC(=O)C1=C(c2ccc(OC)cc2)C(=O)c2ccccc2C1=O | inactive
O=C(Nc1cccc(Cl)c1)c1cc([N+](=O)[O-])ccc1N1CCN(CCO)CC1 | inactive
O=C(/C=C/c1ccc(OCc2c(F)cccc2Cl)cc1)N1CCOCC1 | inactive
Cc1cccc(Cn2c(SCCO)nc3c2c(=O)n(C)c(=O)n3C)c1 | inactive
COc1ccc(S(=O)(=O)NC(C)c2ccccc2)cc1C(=O)N1CCCCC1 (configuration not stated) | inactive
C=CCSc1nnc(N2C(=O)C(O)=C(C(=O)c3ccco3)C2c2ccc(F)cc2)s1 (configuration not stated) | inactive
N=c1c2c3c(sc2ncn1N)CCCCC3 | 10 (active)
COc1ccccc1NC(=O)c1cc(Cl)nc2ccccc12 | inactive
O=S(=O)(Nc1cccc(-n2cnnn2)c1)c1cnc(Cl)c(Cl)c1 | inactive
CC(Sc1nn(-c2ccc(Cl)cc2)c(=S)s1)C(=O)NCC1CCCO1 (configuration not stated) | inactive
O=C(NCC(=O)N1CCN(c2ncc(C(F)(F)F)cc2Cl)CC1)c1ccc(Br)o1 | inactive
CC(=O)c1ccc(N2CCN(C(=O)C3CCN(S(=O)(=O)c4ccc5c(c4)CC(C)N5C(=O)C4CC4)CC3)CC2)cc1 (configuration not stated) | 19 (active)
Clc1cccc(Cl)c1OCCOCCNCc1ccccc1 | inactive
NC(=O)C1(N2CCCCC2)CCN(C(=O)c2ccc(C#Cc3ccccc3)o2)CC1 | inactive
COc1cc(/C=C2/SC(=S)N(Cc3ccccc3)C2=O)cc(OC)c1O | inactive
COc1ccccc1NC(=O)Nc1nc(CC(=O)Nc2ccccc2F)cs1 | inactive
CCOc1ccccc1NC(=S)NC(=O)CCc1ccccc1 | inactive
Cc1cccc(NC(=O)c2cc([N+](=O)[O-])ccc2N2CCN(C)CC2)c1 | 21 (active)
C/C(=N/NC(=O)CCc1ccccc1)c1ccco1 | inactive

SMILES | B-score
CC(=O)c1ccc(N2CCN(S(=O)(=O)c3ccc4c(c3)CC(=O)N4C)CC2)cc1 | inactive
O=C1CSC(c2ccc(Cl)cc2)N1 (configuration not stated) | inactive
CSc1ccccc1NC(=O)CN(C)CC(=O)Nc1ccc(Cl)cc1[N+](=O)[O-] | inactive
Brc1ccccc1/C=N/Nc1nc2ccccc2o1 | inactive
CCCCCOc1ccc(CSC2=NCCN2)cc1[N+](=O)[O-] | inactive
CCCCCCCNc1nc(Cl)nc(NCCO)n1 | inactive
O=C(NCCN1CCOCC1)c1cc(Sc2cccc(Cl)c2)nc2ccccc12 | inactive
CCCCOc1ccc(CSC(=N)N)cc1[N+](=O)[O-] | 21 (active)
CCc1c(C)nc2c(-c3ccccc3)c(C)nn2c1Nc1ccc(NC(C)=O)cc1 | 27 (active)
COc1cccc(NC(=O)CSc2nccn(-c3ccc4c(c3)OCCO4)c2=O)c1 | inactive
COc1ccccc1NS(=O)(=O)c1ccc(C(=O)N2CCN(c3ccccc3O)CC2)cc1 | inactive
O=C(O)c1cc2ccccc2c(=O)s1 | inactive
CCCCN(C)CCNC(=O)C1CCCN(S(=O)(=O)c2cccc3nsnc23)C1 (configuration not stated) | 25 (active)
COc1cc(CCC(=O)Nc2ccncc2Cl)cc(OC)c1OC | inactive
COC(=O)C1=C(C)NC(=O)CC1c1ccccc1OC (configuration not stated) | inactive
O=C(COc1ccc(Cl)cc1)Nc1ccc2c(c1)OCO2 | inactive
Cc1cc(C(=O)Nc2ccccc2N2CCOCC2)c2ccccc2n1 | inactive
CCOC12CC(C)(C)CC(C)(CC3=C1C(=O)CC(C)(C)C3)C2 (configuration not stated) | inactive
Cc1nn(CC(=O)Nc2ccc(N(C)C)cc2)c(C)c1[N+](=O)[O-] | inactive
FC(F)(F)COc1nc(N2CCCCC2)nc(N2CCNCC2)n1 | 27 (active)
CC(=O)C12CC(C)=C(C)CC1CC1C3CCC4=CC(=O)CCC4(C)C3CCC12C (configuration not stated) | 11 (active)
O=S(=O)(c1ccccc1)c1nc(-c2ccccc2)oc1NCCCN1CCOCC1 | inactive
CN(C)CCCN(Cc1cc2cc3c(cc2[nH]c1=O)OCCO3)C(=O)NC1CCCCC1 | inactive

SMILES | B-score
CN(C)CCOCCOc1ccc(Cl)c2ccccc12 | inactive
Cc1c(-c2nn(C)c(=O)c3ccccc23)oc2ccc(F)cc2c1=O | inactive
CC(=O)OCCOCn1cnn2c(=O)c(Br)c(C)nc12 | inactive
Cc1cccc(OCCCC(=O)Nc2ccc(S(=O)(=O)N3CCCC3)cc2)c1 | inactive
Cc1cccc(C)c1NC(=O)C1(N(C(=O)c2ccccn2)c2ccc(O)cc2)CCCCC1 | inactive
CCOc1ccc(NS(=O)(=O)c2ccc(C)c(C(N)=O)c2)cc1 | inactive
CC(=N\NC(=O)c1cc(Br)ccc1O)/C(=N/O)C(=O)Nc1ccccc1 | inactive
CCn1c(O)c(N=NC(=O)c2cccc(S(=O)(=O)N3CCCCC3)c2)c2ccccc21 | 15 (active)
Cc1ccc(CN2CCN(/N=C/c3cccnc3)CC2)c(C)c1 | 12 (active)
CC(=O)Nc1ccc(N2CCOCC2)c(C(=O)Nc2cccc(C)c2)c1 | inactive
CCOC(=O)C(CC)/C(C)=N\NC(=O)c1cccc(C)c1 (configuration not stated) | inactive
O=C(CN1CCN(c2ncc(C(F)(F)F)cc2Cl)CC1)Nc1ccc2c(c1)OCO2 | 10 (active)
O=C(NC1CC1)C1=C[C@H](c2c[nH]c3ccccc23)C[C@H](OCc2ccc(CO)cc2)O1 | 11 (active)
CC(NC(=O)COc1ccc(-c2ccccc2)cc1)C1CCCO1 (configuration not stated) | inactive
C/C(=C/c1ccccc1)C(=O)N1CCN(c2ccccc2)CC1 | inactive
O=C(c1ccc(NS(=O)(=O)c2ccc3[nH]c(=O)[nH]c3c2)cc1)N1CCCCC1 | inactive
CC1CCCCC1NC(=O)CO/N=C/c1ccc(OC(F)F)cc1 (configuration not stated) | inactive
C/C(=N\NC(=S)NC1CCCCC1)c1ccc(C)o1 | inactive
Cc1ccc(-c2nnn(CC(=O)N(CCO)C(C(=O)NC(C)(C)C)c3ccncc3)n2)cc1 (configuration not stated) | 10 (active)
COCCCNC(=S)NC(=O)c1ccccc1 | inactive
CCN(CC)CCNc1ccc(Cl)cc1[N+](=O)[O-] | 20 (active)
CC(C)c1nc(CNC(=O)CC2C(=O)NCCN2Cc2cccc(F)c2F)cs1 (configuration not stated) | inactive
O=S(=O)(c1ccc(Br)cc1)c1nc(-c2ccccc2)oc1N1CCOCC1 | 11 (active)
